The supplement of paper PMC6555819

Experiments:
Experiment in all cases: PBM binding z-score (relative to random genomic background probes); higher = stronger binding; sequences stand for … in GC…GCGATTGACAGCGTAGAATGAAGG
[1] = tested on: FXR:RXRa (NR concentration 270 nM, RXRa partner concentration 90 nM)
How it was run: (§1)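 On custom Agilent 4×180K arrays, double-stranded probes with 34-nt variable regions carried direct-repeat seeds, single-nucleotide variants, half-site ablations or random human genomic background. Ligand-free nuclear receptor dimers were applied for 1 h, and binding was read with antibodies against each partner (one per run). Binding z-scores come from regression-normalized fluorescence, with the random background probes as reference.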

[2] = tested on: LXRa:RXRa (NR concentration 270 nM, RXRa partner concentration 90 nM)
How it was run: as §1

[3] = tested on: LXRa homodimer (NR concentration 270 nM)
How it was run: as §1

[4] = tested on: LXRb:RXRa (NR concentration 270 nM, RXRa partner concentration 90 nM)
How it was run: as §1

[5] = tested on: LXRb homodimer (NR concentration 270 nM)
How it was run: as §1

[6] = tested on: PPARa:RXRa (NR concentration 270 nM, RXRa partner concentration 90 nM)
How it was run: as §1

[7] = tested on: PPARg:RXRa (NR concentration 180 nM, RXRa partner concentration 90 nM)
How it was run: as §1

[8] = tested on: PPARg:RXRa 270nM:90nM, anti-RXR (NR concentration 270 nM, RXRa partner concentration 90 nM)
How it was run: as §1

[9] = tested on: PPARg:RXRa 30nM:10nM, anti-RXR (NR concentration 30 nM, RXRa partner concentration 10 nM)
How it was run: as §1

[10] = tested on: PPARg:RXRa 90nM:30nM, anti-RXR (NR concentration 90 nM, RXRa partner concentration 30 nM)
How it was run: as §1

[11] = tested on: PPARg:RXRa DBDmut IVT, anti-RXR (DBD mutation: RXRa K156A/R161A, NR concentration 270 nM, RXRa partner concentration 90 nM)
How it was run: as §1

[12] = tested on: PPARg:RXRa IVT, anti-PPARg (NR concentration 270 nM, RXRa partner concentration 90 nM)
How it was run: as §1

[13] = tested on: PPARg DBDmut:RXRa IVT, anti-PPARg (DBD mutation: PPARg1 K132A/R137A, NR concentration 270 nM, RXRa partner concentration 90 nM)
How it was run: as §1

[14] = tested on: PPARg DBDmut IVT, anti-PPARg (DBD mutation: PPARg1 K132A/R137A, NR concentration 270 nM)
How it was run: as §1

[15] = tested on: PPARg homodimer (NR concentration 180 nM)
How it was run: as §1

[16] = tested on: PXR:RXRa (NR concentration 270 nM, RXRa partner concentration 90 nM)
How it was run: as §1

[17] = tested on: PXR homodimer (NR concentration 270 nM)
How it was run: as §1

[18] = tested on: RARa:RXR (NR concentration 270 nM, RXRa partner concentration 90 nM)
How it was run: as §1

[19] = tested on: RARa homodimer (NR concentration 270 nM)
How it was run: as §1

[20] = tested on: RARb:RXRa (NR concentration 270 nM, RXRa partner concentration 90 nM)
How it was run: as §1

| Sequence | PBM binding z-score [1] | PBM binding z-score [2] | PBM binding z-score [3] | PBM binding z-score [4] | PBM binding z-score [5] | PBM binding z-score [6] | PBM binding z-score [7] | PBM binding z-score [8] | PBM binding z-score [9] | PBM binding z-score [10] | PBM binding z-score [11] | PBM binding z-score [12] | PBM binding z-score [13] | PBM binding z-score [14] | PBM binding z-score [15] | PBM binding z-score [16] | PBM binding z-score [17] | PBM binding z-score [18] | PBM binding z-score [19] | PBM binding z-score [20] |
| --- | --- | --- | --- | --- | --- | --- | --- | --- | --- | --- | --- | --- | --- | --- | --- | --- | --- | --- | --- | --- |
| ATCGAAAGGTCGACGAGGTGAGTATCCACCGTTT | 3.97 | 3.28 | -0.0498 | 2.63 | 0.248 | 4.28 | 2.41 | 3.45 | 0.781 | 2.21 | 0.709 | 1.86 | 0.578 | 0.779 | 1.21 | 2.78 | 0.403 | 3.19 | 0.424 | 3.84 |
| CTCGAAAGGTCGTGCTCAGGTGAGGATACCAAAC | 5.21 | 3.76 | 0.268 | 3.22 | -0.12 | 4.86 | 2.79 | 4.04 | 0.853 | 2.43 | 0.783 | 1.73 | -0.368 | 0.176 | 1.74 | 3.15 | 0.182 | 3.92 | 0.325 | 3.94 |
| TTACCAAGGTGAAGGTCGTTCATCCCTCTGTAGA | 1.75 | 2.56 | 0.0622 | 1.51 | -0.519 | 2.77 | 3.06 | 4.13 | 2.5 | 3.8 | 1.8 | 3.39 | -0.313 | 0.687 | 0.597 | 1.9 | 0.214 | 1.55 | -0.144 | 2.54 |
| GGAACGAGGGCATAGTTGATAGCATCTGTCGACG | 0.364 | 0.0828 | -0.66 | 0.126 | -0.441 | 2.33 | 3.64 | 5 | 2.9 | 4.54 | 2.46 | 2.41 | -0.0516 | -0.265 | 0.109 | 0.17 | -0.0429 | 0.19 | -0.571 | 1.39 |
| TCTTGTAGATCAACAGGAGGGTAAGAAAGATCGA | 0.289 | 0.24 | -0.818 | 0.0772 | -0.238 | 0.374 | -0.102 | 1.06 | 2.25 | 1.7 | 1.73 | 0.871 | 0.452 | 0.0976 | -0.361 | 0.00133 | -0.381 | -0.112 | 0.0256 | 0.107 |
| GGAACGAGGACAAAGTTGATAGCATCTGTCGACG | -0.0589 | -0.208 | -0.722 | -0.455 | -0.842 | 2.4 | 4.11 | 5.44 | 3.91 | 5.14 | 1.35 | 1.44 | -0.283 | -0.95 | -0.0718 | -0.043 | -0.312 | 0.0802 | 0.0714 | 0.942 |
| CCTACTGGGCCAAAGGTCATTGCTTCCAATGCTC | 4.94 | 5.17 | 4.85 | 4.86 | 0.985 | 6.51 | 11.3 | 9.77 | 10.1 | 11.1 | 5.34 | 6.61 | -0.293 | 0.248 | 2.84 | 5.39 | 1.64 | 5.98 | 0.417 | 4.49 |
| ATCTCTAGGTAAGACTCAGTTCATTGAAGAACGC | 0.66 | 1.1 | 1.32 | 0.779 | 1.11 | 0.841 | 0.175 | 0.381 | 0.0967 | 0.482 | 2.32 | 1.16 | 1.33 | 1.23 | 1.13 | 2.6 | 4.35 | 1.04 | 1.62 | 0.694 |
| TCTAGTTGGTCACGGAGGTCACACATGACGGGTA | 3.11 | 3.52 | 2.42 | 3.42 | 0.605 | 4.06 | 3.59 | 4.13 | 3.55 | 3.84 | 2.5 | 4.34 | 1.38 | 0.722 | 2.93 | 4.71 | 1.67 | 4.56 | 1.18 | 4.01 |
| ATCTCTAGGGAAAGTTCAGTGAAAGATCGATAGA | 0.806 | 1.28 | 0.993 | 0.942 | 0.681 | 1.42 | 0.591 | 1.84 | 0.725 | 1.51 | 0.291 | 0.739 | 0.561 | 0.968 | 1.06 | 1.52 | 1.46 | 1.38 | 1.07 | 2.61 |
| CCTAGCAGCCCAATCTGGGTCACTCAAGGCTTGA | 0.0445 | 0.132 | -0.399 | 0.523 | -0.695 | 2.93 | 1.6 | 1.71 | -0.36 | 1.1 | 3.69 | 4.29 | -0.334 | -0.918 | 0.624 | 0.268 | -0.803 | 1.12 | -0.169 | 0.878 |
| GATACAGGGTCTAGGCCAGAGTACGCGTATTGAT | -0.772 | -0.631 | -0.516 | -0.894 | -1.47 | -0.516 | 0.629 | 0.0439 | -0.269 | -0.108 | -0.37 | 0.257 | -1.76 | -0.427 | -0.543 | -0.687 | -0.433 | -0.694 | -0.222 | 0.0286 |
| TAGCCTAGGTCGTGGGCCAGTATACCACGCGAAC | 0.0973 | 0.0379 | -0.669 | 0.0173 | -0.88 | 0.972 | 0.333 | 0.511 | -0.615 | -0.0658 | -0.693 | 0.595 | -0.359 | -1.24 | -0.437 | -0.344 | -0.949 | 0.14 | -0.754 | 1.19 |
| ACTCGGAGGACATAGGTCAGAGCTACGCCAGTGA | 1.33 | 1.54 | 0.379 | 1.13 | -0.23 | 2.89 | 3.73 | 4.68 | 2.29 | 3.87 | 0.107 | 1.88 | -0.386 | 0.0927 | 0.895 | 1.15 | 0.0875 | 1.9 | 0.402 | 2.31 |
